Bioassay records as filed in PubChem BioAssay.
CSC inhib = blocks cancer stem cells; cancer stem cell-like cells viability, luminescence; inhibition, % at 7.5 µM; 1.1% of 300,000 active; AID 2717; in the data active = inhibition above about 75%; tested in HMLE shEcad cells
MPTP inh = blocks calcium-induced mitochondrial swelling. 1.4% of 360,000 active. AID 602449. isolated mouse mitochondria, Ca2+ swelling absorbance, 30 min. inhibition, % at 10 µM;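 active = inhibition of 50% or more, scaled per plate between neutral and stimulator controls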
Beta apoptosis = beta cell apoptosis inhibition; INS-1E cytokine-induced death, ATP luminescence, 48 h; percent of positive-control rescue, neutral wells zero; 0.8% of 300,000 active; protection from apoptosis, % (test concentration not listed); AID 435005;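 active = Every replicate reaches about 75%, or at least half do and their mean reaches it too, limit read from the data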;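 also: higher means more ATP so stronger rescue from cytokine killing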
NR3A LBD binder = modulators (binders) of human NR3A ligand-binding domain; NR3A LBD differential scanning fluorimetry, Tm shift; 0% = protein alone, 100% = glycine-bound protein; Tm shift relative to glycine control, % at 25 µM; 2.5% of 340,000 active;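 active = melting temperature shift of at least 10% of the positive control shift, at one fixed dose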
SKKanGAS inh = SKKanGAS growth inhibition; S. pyogenes SKKanGAS, kanamycin growth, BacTiter-Glo, 6 h; inhibition, % at 7.5 µM; 1.3% of 300,000 active; AID 1662;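 active = mean replicate score, as percent of positive control median, at least 50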;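 also: strain carries kanamycin resistance gene driven by streptokinase promoter and grows in 40 µg/ml kanamycin; loss of luminescence reflects streptokinase promoter inhibition or plain growth inhibition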
Mdm2-MdmX inh = human Mdm2/MdmX binding inhibition; SaOS-2 split-luciferase Mdm2/MdmX complementation, luminescence; inhibition, % at 8 µM; 3% of 330,000 active; AID 485346;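 active = inhibition of at least 50% at 8 µM in the primary screen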
Target sequence (O15151 whole entry, looked up): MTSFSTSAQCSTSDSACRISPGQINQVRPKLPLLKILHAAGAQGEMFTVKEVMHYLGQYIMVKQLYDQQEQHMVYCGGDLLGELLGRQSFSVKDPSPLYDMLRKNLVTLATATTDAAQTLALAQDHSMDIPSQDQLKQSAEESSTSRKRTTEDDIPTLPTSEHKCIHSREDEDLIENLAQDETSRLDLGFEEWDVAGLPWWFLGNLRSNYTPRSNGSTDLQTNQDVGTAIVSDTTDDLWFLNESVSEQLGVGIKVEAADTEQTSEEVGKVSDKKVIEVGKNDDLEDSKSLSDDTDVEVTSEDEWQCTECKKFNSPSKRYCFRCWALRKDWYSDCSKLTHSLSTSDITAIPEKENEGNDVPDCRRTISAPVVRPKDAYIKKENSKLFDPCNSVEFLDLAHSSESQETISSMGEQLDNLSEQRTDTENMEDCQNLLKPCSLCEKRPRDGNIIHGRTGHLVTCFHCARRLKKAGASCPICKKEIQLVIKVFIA
Target sequence (Q00987 whole entry, looked up): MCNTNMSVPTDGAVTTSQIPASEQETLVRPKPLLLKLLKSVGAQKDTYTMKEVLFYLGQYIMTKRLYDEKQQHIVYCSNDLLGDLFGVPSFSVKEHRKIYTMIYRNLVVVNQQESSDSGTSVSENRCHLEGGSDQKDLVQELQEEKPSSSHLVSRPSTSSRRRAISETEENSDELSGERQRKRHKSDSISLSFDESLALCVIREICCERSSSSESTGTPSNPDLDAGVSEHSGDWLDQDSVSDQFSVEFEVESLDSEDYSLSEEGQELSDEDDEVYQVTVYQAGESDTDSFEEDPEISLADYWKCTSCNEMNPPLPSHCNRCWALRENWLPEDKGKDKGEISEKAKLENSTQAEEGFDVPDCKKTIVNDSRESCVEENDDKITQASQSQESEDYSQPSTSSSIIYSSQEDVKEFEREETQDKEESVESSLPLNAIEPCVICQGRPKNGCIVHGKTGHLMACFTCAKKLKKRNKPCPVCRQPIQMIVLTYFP
Of the large screens only hits and unclear results are named; the others gave an inactive call. An excerpt weighted towards active compounds, which were near 6.9% of everything screened.

OC(CNCCc1ccc(C(F)(F)F)cc1)COc1cccc2ccccc12 (configuration not stated)	CSC inhib 96
CCC(=O)c1ccc(OCC(=O)N2CCN(S(=O)(=O)c3ccc(Cl)s3)CC2)cc1	none (no result: CSC inhib, SKKanGAS inh)
CCOC(=O)N1CCN(C(=O)C2CCCN(S(=O)(=O)c3ccc(OCC)cc3)C2)CC1 (configuration not stated)	NR3A LBD binder 13
COC(=O)c1cc(COC(=O)c2nc3nccc(C)n3n2)oc1C	none (no result: Beta apoptosis)
CCOC(=O)Cn1c(COc2ccccc2OC)[n+](C)c2ccccc21	none
C=CCOn1c(=O)c(-c2ccc(C)cc2)[n+]([O-])c2ccccc21	none
FC(F)(F)c1cccc(N2CCN(c3ccc4nnc(-c5ccccc5)n4n3)CC2)c1	NR3A LBD binder 22
CN(C)CCCNc1ccc(-c2cc(Nc3cccc(Cl)c3)ncn2)cn1	CSC inhib 80.6
CCOc1cc(/C=C2\SC(=S)N(Nc3ccccc3)C2=O)ccc1O	none
COc1ccccc1CC(=O)N1CCC(n2nccc2NC(=O)C2CCOC2)CC1 (configuration not stated)	NR3A LBD binder 10
COc1ccc(-c2noc(N(C)CC(=O)Nc3cccc(C(F)(F)F)c3)n2)cc1	NR3A LBD binder 10
CCO/C=N/Nc1nc(C(F)(F)F)nc2c1cnn2Cc1ccccc1	NR3A LBD binder 13
CC(=O)c1c(O)cc(O)cc1CC(=O)O	none
O=C(Nc1ccc(Cl)cc1)c1nc[nH]c1C(=O)Nc1ccccc1F	none (no result: CSC inhib, Beta apoptosis, NR3A LBD binder, SKKanGAS inh, Mdm2-MdmX inh)
Cc1cc(/C(N)=N/OC(=O)Nc2ccccc2)no1	none (no result: Beta apoptosis)
CCN(CC)c1nc(Nc2ccc([N+](=O)[O-])cc2)nc(N(CC)CC)n1	SKKanGAS inh 65
Cc1ccc(C(=O)N/N=C/c2ccc(OC(=O)c3ccccc3Cl)cc2)cn1	NR3A LBD binder 13 (no result: CSC inhib)
Cc1ccc(/C=N/NC(=O)c2nnn(-c3nonc3N)c2CSc2ccccc2)s1	NR3A LBD binder 30
CCOc1ccc(NC(=O)Nc2ccc3nccnc3c2)cc1	NR3A LBD binder 24
CC1(C)N=C(N)N=C(N)N1c1cccc(C#N)c1	none (no result: CSC inhib, Beta apoptosis, SKKanGAS inh, Mdm2-MdmX inh)
Cc1ccc(C(=O)Nc2cccc(C(=O)N/N=C/c3ccc(O)cc3)c2)cc1	NR3A LBD binder 11 (no result: CSC inhib)
CCOc1ccc2nc(NC(=O)c3ccc(OCC4CCCO4)cc3)sc2c1 (configuration not stated)	NR3A LBD binder 20
Cc1cc(OCC(=O)N2CCC(C(=O)O)CC2)c2c(C)c(C)c(=O)oc2c1	none
CSc1nc2cc(Oc3cccc(Cl)c3Cl)c(Cl)cc2[nH]1	CSC inhib 103, SKKanGAS inh 96
Cc1cc(Nc2ccccc2)n(C(=O)c2ccccc2)n1	NR3A LBD binder 18
CN(CC1CCOCC1)C(=O)CC1C(=O)NCCN1Cc1ccccc1F (configuration not stated)	none
O=C(Nc1cccc(NC(=O)c2nccc3ccccc23)c1)c1ccco1	NR3A LBD binder 19 (no result: SKKanGAS inh)
O=C(O)c1cccnc1	NR3A LBD binder 14
CN(C)C(CNC(=O)CCc1c[nH]c2ccccc12)c1ccccc1 (configuration not stated)	none
COc1cccc(NC(=O)CC(=O)c2ccc([N+](=O)[O-])cc2)c1	NR3A LBD binder 17
Cc1cc(N2CCC(C)CC2)nc(-c2ccccc2O)n1	none
O=C(Nc1ccncc1)Nc1cccc(Cl)c1Cl	none
COc1cc(/C=C2\SC(=N)N(c3ccc(F)cc3)C2=O)ccc1O	NR3A LBD binder 27
COc1ccc(OC)c(S(=O)(=O)N2CCC(C(=O)NC3CC3)CC2)c1	none
CCOc1cc(S(=O)(=O)Nc2ccc(CC)cc2)ccc1Cl	CSC inhib 123, NR3A LBD binder 13
Oc1ccc(Cl)cc1C1=NNC(c2ccc(Cl)cc2)C1 (configuration not stated)	NR3A LBD binder 11, SKKanGAS inh 96
CCCc1nc(SCc2ccccn2)c2c(=O)n(C)c(=O)n(C)c2n1	CSC inhib 107
O=C1[C@H](Cc2ccccc2)NCC=CC[C@H](c2ccco2)N1Cc1ccccc1	none (no result: CSC inhib, Beta apoptosis, SKKanGAS inh, Mdm2-MdmX inh)
Cc1cc(C)nc(SCC(=O)NN=Cc2ccc(C)o2)n1	none (no result: SKKanGAS inh)
C/C(=N\Nc1cc(N2CCOCC2)nc(C)n1)c1ccc(F)cc1	none
CCN(C(=O)c1ccc(S(=O)(=O)N2CCC(C)CC2)cc1)C1CCS(=O)(=O)C1 (configuration not stated)	none
C/C(=N\NC(=O)c1nnn(-c2nonc2N)c1CN(C)C)c1ccco1	none
CC(C)Oc1cccc(C(=O)NC(=S)Nc2ccccc2N2CCOCC2)c1	CSC inhib 121, NR3A LBD binder 20
NCCCCCc1nnc(SCC(N)=O)o1	none
Cc1ccc(-c2nc(-c3ccccn3)no2)cc1Cl	none
Cc1ccc(C(C(=O)NC2CCCCC2)N(C(=O)Cc2c[nH]c3ccccc23)c2ccccc2)o1 (configuration not stated)	none
NC(=O)CNC(=O)C1CCN(S(=O)(=O)c2ccc(-n3cnnn3)cc2)CC1	none (no result: CSC inhib)
O=C(Nc1cccc(Cl)c1)c1ccccc1	none (no result: SKKanGAS inh)
O=C(Cn1cncn1)N/N=C/c1cc([N+](=O)[O-])ccc1O	none
Cc1ccc(N(CC(=O)N/N=C/c2ccc(OC3CSC3)cc2)S(=O)(=O)c2ccccc2)cc1	none
O=C(CSc1nnc(-c2ccccc2O)n1Cc1ccccc1)NNC(=O)c1ccccc1O	CSC inhib 133
COC(=O)c1c(NC(=O)c2ccccc2)sc(C(=O)c2ccccc2)c1C	SKKanGAS inh 73
O=C(Nc1ccc2nc(-c3cccs3)[nH]c2c1)c1ccco1	NR3A LBD binder 14
COc1ccc(Cl)cc1C(=O)NNC(=S)NC(=O)c1cc(-c2ccc(Cl)cc2)nc2ccccc12	SKKanGAS inh 70.8
N#C/C(=C\c1ccc(/C=C(/C#N)c2nn(CCO)c(N)c2C#N)cc1)c1nn(CCO)c(N)c1C#N	SKKanGAS inh 67
CN(C)C=NC(=O)c1ccc([N+](=O)[O-])c(CS(=O)(=O)c2ccc(Cl)cc2)c1	NR3A LBD binder 13
Cc1ccc(C)c(N2CCN(C(=O)CCc3nc(-c4ccc(Br)cc4)no3)CC2)c1	NR3A LBD binder 17 (no result: CSC inhib, Beta apoptosis, SKKanGAS inh)
COc1cccc(NC(=O)CN(C)C(=O)c2cccnc2Nc2cccc(C(F)(F)F)c2)c1	NR3A LBD binder 35 (no result: CSC inhib, SKKanGAS inh)
O=C1c2ccccc2C(=O)C1c1ccccn1	none
CCN1C(=O)/C(=C\c2ccc(-c3ccc([N+](=O)[O-])cc3OC)o2)SC1=Nc1cccc(C(=O)O)c1	SKKanGAS inh 56 (no result: CSC inhib, Beta apoptosis, Mdm2-MdmX inh)
COc1cc(C(=O)N/N=C/c2ccc(OC(=O)c3cccc(C)c3)cc2)ccc1O	NR3A LBD binder 22, SKKanGAS inh 52
CCCCc1c(C)nn(-c2nnc3c4ccccc4n(CC)c3n2)c1C	SKKanGAS inh 76
O=C(Nc1nc2ccc3ccccc3c2s1)c1ccc(N2CCCCC2)c([N+](=O)[O-])c1	NR3A LBD binder 19
CCOc1cc(S(=O)(=O)NCCCN2CCOCC2)ccc1F	none
COc1cc(C(=O)N/N=C/c2ccc(OC(=O)c3ccccc3Cl)c(OC)c2)ccc1O	SKKanGAS inh 66
O=C(O)COc1cnc2ccccc2n1	none
